Measurements as given in PMC7862700, “An all-to-all approach to the identification of sequence-specific readers for epigenetic DNA modifications on cytosine”.

How the values were obtained:
Assay in all cases: DAPPL (digital affinity profiling via proximity ligation, sequencing); 10 mM Tris-HCl pH 7.5, 50 mM NaCl, 1 mM DTT, 4% glycerol, room temperature, 30 min; GST-TFs on glutathione beads, 16-mer random dsDNA library, 0.1% formaldehyde crosslink after washing; high values mean tight binding
[1] = molecular target: T1, FLI1 (Homo sapiens, UniProt Q01543 1-452); details: protein: recombinant; tags: N-terminal GST; dsDNA, one strand shown
T1 sequence: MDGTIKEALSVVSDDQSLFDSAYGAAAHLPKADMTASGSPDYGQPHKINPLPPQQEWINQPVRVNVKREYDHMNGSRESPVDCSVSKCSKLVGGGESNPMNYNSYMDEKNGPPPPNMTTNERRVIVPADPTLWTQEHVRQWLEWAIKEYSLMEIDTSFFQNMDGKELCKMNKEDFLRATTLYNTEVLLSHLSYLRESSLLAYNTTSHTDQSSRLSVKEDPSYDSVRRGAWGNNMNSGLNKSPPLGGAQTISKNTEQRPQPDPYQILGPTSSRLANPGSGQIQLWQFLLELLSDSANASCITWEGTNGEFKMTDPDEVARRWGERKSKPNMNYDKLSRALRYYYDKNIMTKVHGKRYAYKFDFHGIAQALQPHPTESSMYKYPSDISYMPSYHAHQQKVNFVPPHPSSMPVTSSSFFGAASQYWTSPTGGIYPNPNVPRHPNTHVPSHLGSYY
Summary of the method: (§1)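 Human transcription factors were made in yeast as GST fusions, captured on glutathione beads and barcoded with DNA. With a tag-only sample included, the pool was incubated with 200 nmole of a random double-stranded 16-mer DNA library in Tris/NaCl/DTT/glycerol buffer at room temperature for 30 min, then crosslinked with 0.1% formaldehyde after washing, ligated by proximity, amplified and sequenced. For binding signal, each hexamer's read frequency for a factor is divided by its frequency for the tag-only sample.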

[2] = molecular target: T2, ELK1 (Homo sapiens, UniProt P19419 1-428); details: protein: recombinant; tags: N-terminal GST; dsDNA, one strand shown
T2 sequence: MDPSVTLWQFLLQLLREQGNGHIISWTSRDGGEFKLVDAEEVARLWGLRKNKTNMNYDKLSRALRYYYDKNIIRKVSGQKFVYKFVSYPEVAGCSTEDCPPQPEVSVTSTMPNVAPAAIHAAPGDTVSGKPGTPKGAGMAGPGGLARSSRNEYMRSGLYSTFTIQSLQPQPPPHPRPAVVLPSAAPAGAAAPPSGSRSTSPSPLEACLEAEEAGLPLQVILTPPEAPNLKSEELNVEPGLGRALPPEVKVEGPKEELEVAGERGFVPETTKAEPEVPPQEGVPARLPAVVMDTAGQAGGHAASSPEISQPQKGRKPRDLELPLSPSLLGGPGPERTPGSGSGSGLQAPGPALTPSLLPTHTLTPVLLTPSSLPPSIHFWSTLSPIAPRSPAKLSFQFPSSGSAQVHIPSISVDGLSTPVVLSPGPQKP
Summary of the method: as §1

[3] = molecular target: T3, GABPA (Homo sapiens, UniProt Q06546 1-454); details: protein: recombinant; tags: N-terminal GST; dsDNA, one strand shown
T3 sequence: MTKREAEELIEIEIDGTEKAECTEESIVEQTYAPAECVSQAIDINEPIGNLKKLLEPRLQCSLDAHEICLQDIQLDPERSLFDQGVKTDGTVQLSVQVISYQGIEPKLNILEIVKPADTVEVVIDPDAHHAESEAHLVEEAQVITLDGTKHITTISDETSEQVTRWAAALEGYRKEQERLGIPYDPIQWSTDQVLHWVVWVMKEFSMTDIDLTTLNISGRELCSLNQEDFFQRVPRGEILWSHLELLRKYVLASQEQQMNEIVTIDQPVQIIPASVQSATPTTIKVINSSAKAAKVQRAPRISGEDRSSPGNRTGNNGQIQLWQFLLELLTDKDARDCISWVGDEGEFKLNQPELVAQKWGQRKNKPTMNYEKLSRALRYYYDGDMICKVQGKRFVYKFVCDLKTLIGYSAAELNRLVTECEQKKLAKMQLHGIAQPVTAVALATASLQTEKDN
Summary of the method: as §1

[4] = molecular target: T4, ERG (Homo sapiens, UniProt P11308 1-479); details: protein: recombinant; tags: N-terminal GST; dsDNA, one strand shown
T4 sequence: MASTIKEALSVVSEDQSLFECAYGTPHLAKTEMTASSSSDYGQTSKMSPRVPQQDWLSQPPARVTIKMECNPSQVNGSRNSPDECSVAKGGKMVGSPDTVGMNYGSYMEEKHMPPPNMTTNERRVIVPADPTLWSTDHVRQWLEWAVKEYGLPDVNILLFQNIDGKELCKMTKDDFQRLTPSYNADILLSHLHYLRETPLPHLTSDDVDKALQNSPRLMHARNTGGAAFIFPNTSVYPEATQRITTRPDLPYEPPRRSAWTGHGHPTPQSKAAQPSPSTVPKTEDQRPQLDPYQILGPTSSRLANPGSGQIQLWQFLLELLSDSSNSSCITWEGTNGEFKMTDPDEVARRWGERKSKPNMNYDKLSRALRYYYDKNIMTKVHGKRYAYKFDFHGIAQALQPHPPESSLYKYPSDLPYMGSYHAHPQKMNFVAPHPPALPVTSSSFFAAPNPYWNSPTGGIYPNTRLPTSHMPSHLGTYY
Summary of the method: as §1

[5] = molecular target: ELF1 (Homo sapiens, UniProt P32519 1-619); details: protein: recombinant; tags: N-terminal GST; dsDNA, one strand shown
Summary of the method: as §1

[6] = molecular target: T5, EHF (Homo sapiens, UniProt Q9NZC4 1-300); details: protein: recombinant; tags: N-terminal GST; dsDNA, one strand shown
T5 sequence: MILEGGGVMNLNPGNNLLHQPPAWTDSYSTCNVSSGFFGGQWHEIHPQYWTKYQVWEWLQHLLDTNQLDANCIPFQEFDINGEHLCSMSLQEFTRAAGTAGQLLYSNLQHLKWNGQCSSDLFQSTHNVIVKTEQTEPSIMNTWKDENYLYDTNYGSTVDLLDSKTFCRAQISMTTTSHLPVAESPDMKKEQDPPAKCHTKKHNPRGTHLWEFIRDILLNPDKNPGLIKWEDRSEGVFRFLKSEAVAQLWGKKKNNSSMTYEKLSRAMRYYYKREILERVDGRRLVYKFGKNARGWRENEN
Summary of the method: as §1

[7] = molecular target: SPI1 (Homo sapiens, UniProt P17947 1-270); details: protein: recombinant; tags: N-terminal GST; dsDNA, one strand shown
Summary of the method: as §1

[8] = molecular target: SPIB (Homo sapiens, UniProt Q01892 1-262); details: protein: recombinant; tags: N-terminal GST; dsDNA, one strand shown
Summary of the method: as §1

[9] = molecular target: T6, ELK3 (Homo sapiens, UniProt P41970 1-407); details: protein: recombinant; tags: N-terminal GST; dsDNA, one strand shown
T6 sequence: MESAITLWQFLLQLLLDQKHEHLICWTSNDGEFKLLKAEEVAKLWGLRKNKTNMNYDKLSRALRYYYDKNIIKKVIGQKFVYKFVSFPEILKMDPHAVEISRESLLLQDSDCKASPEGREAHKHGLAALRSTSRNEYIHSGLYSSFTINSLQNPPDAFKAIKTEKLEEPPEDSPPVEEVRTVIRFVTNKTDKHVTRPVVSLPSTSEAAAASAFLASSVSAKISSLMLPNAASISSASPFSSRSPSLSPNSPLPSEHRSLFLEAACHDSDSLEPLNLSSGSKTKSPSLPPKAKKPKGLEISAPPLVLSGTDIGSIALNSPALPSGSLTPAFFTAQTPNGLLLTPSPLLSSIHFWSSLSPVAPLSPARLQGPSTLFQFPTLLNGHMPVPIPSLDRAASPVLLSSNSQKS
Summary of the method: as §1

[10] = molecular target: T7, FEV (Homo sapiens, UniProt Q99581 1-238); details: protein: recombinant; tags: N-terminal GST; dsDNA, one strand shown
T7 sequence: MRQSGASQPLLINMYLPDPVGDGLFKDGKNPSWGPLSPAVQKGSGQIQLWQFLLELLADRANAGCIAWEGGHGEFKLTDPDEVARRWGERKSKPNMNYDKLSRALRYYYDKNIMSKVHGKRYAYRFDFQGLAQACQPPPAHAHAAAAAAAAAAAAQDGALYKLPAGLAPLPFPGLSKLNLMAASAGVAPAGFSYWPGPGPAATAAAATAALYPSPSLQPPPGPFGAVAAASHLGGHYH
Summary of the method: as §1

[11] = molecular target: ETV5 (Homo sapiens, UniProt P41161 1-510); details: protein: recombinant; tags: N-terminal GST; dsDNA, one strand shown
Summary of the method: as §1

[12] = molecular target: HSF1 (Homo sapiens, UniProt Q00613 1-529); details: protein: recombinant; tags: N-terminal GST; chain copies: 3; dsDNA, one strand shown
Summary of the method: as §1

[13] = molecular target: T8, SPIC (Homo sapiens, UniProt Q8N5J4 1-248); details: protein: recombinant; tags: N-terminal GST; dsDNA, one strand shown
T8 sequence: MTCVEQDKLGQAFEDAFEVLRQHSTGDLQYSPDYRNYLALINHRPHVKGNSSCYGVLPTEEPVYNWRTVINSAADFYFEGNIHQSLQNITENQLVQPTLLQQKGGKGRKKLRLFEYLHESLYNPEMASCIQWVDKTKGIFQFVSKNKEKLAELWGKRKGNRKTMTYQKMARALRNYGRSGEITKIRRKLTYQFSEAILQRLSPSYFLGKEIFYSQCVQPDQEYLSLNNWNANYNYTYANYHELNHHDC
Summary of the method: as §1

[14] = molecular target: ELF4 (Homo sapiens, UniProt Q99607 1-663); details: protein: recombinant; tags: N-terminal GST; dsDNA, one strand shown
Summary of the method: as §1

[15] = molecular target: T9, ELK4 (Homo sapiens, UniProt P28324-2 1-405); details: protein: recombinant; tags: N-terminal GST; dsDNA, one strand shown
T9 sequence: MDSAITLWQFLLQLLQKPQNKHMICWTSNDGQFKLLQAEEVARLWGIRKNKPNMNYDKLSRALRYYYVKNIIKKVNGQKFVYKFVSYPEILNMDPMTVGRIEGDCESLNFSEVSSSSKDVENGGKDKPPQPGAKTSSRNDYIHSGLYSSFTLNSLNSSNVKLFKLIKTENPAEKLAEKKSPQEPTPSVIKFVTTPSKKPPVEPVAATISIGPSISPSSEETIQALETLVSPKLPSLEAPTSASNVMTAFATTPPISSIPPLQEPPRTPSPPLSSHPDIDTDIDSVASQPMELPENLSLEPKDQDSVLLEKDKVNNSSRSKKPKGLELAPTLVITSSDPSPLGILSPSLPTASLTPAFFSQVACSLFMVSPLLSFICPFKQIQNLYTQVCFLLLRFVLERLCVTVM
Summary of the method: as §1

[16] = molecular target: T10, ETV2 (Homo sapiens, UniProt O00321 1-342); details: protein: recombinant; tags: N-terminal GST; dsDNA, one strand shown
T10 sequence: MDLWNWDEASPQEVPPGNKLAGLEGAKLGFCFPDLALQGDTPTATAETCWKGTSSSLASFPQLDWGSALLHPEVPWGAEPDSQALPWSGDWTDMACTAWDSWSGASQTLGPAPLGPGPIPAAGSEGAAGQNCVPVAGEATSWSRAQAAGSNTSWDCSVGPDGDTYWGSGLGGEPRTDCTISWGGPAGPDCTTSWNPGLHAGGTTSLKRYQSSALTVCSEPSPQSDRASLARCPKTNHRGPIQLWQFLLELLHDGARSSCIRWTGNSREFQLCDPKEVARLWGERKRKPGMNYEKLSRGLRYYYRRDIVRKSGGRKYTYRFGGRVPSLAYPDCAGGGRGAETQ
Summary of the method: as §1

[17] = molecular target: T11, ELF3 (Homo sapiens, UniProt P78545 1-371); details: protein: recombinant; tags: N-terminal GST; dsDNA, one strand shown
T11 sequence: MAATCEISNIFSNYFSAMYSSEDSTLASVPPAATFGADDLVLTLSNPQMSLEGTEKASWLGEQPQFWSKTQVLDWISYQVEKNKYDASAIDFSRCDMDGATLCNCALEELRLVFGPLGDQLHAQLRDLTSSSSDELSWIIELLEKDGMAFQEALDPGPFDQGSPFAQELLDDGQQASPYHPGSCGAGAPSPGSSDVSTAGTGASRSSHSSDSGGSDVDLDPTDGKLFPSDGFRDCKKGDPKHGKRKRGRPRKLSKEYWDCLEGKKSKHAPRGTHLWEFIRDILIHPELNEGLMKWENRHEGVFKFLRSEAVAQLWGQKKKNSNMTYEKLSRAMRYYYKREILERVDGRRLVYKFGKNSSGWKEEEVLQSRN
Summary of the method: as §1

[18] = molecular target: CRX (Homo sapiens, UniProt O43186 1-299); details: protein: recombinant; tags: N-terminal GST; dsDNA, one strand shown
Summary of the method: as §1

[19] = molecular target: ETV1 (Homo sapiens, UniProt P50549 1-477); details: protein: recombinant; tags: N-terminal GST; dsDNA, one strand shown
Summary of the method: as §1

Chain of ELF1 (P32519 whole entry): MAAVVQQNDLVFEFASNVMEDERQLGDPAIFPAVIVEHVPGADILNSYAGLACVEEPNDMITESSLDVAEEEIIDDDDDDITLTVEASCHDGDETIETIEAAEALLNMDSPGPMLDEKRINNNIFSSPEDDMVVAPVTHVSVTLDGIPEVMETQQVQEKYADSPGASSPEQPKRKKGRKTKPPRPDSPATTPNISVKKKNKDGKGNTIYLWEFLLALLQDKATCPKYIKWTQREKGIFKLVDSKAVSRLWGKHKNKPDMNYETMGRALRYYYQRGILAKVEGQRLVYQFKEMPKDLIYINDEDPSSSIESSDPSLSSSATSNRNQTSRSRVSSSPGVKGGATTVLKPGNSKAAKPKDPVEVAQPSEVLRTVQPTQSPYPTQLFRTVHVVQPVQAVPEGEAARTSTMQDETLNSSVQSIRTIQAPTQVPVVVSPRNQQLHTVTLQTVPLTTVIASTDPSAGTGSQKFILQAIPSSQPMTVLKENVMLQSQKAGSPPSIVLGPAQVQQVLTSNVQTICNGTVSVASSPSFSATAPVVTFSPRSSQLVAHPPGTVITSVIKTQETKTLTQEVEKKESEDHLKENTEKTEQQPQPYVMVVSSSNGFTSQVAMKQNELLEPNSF
Chain of CRX (O43186 whole entry): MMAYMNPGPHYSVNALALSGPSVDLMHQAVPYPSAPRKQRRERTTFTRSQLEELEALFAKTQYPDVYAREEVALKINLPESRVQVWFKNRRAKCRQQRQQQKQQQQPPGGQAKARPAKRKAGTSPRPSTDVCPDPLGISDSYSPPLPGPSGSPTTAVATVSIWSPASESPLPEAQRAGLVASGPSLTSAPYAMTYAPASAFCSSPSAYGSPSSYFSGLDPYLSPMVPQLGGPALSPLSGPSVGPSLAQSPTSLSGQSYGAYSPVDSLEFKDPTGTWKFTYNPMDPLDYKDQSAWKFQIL
Chain of SPIB (Q01892 whole entry): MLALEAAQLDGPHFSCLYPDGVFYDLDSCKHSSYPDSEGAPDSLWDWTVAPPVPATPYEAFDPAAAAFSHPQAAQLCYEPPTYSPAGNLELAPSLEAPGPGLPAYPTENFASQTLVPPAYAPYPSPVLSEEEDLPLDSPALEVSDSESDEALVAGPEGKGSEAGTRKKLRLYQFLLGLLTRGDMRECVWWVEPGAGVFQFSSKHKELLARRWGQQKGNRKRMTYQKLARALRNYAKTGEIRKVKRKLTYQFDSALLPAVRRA
Chain of ETV1 (P50549 whole entry): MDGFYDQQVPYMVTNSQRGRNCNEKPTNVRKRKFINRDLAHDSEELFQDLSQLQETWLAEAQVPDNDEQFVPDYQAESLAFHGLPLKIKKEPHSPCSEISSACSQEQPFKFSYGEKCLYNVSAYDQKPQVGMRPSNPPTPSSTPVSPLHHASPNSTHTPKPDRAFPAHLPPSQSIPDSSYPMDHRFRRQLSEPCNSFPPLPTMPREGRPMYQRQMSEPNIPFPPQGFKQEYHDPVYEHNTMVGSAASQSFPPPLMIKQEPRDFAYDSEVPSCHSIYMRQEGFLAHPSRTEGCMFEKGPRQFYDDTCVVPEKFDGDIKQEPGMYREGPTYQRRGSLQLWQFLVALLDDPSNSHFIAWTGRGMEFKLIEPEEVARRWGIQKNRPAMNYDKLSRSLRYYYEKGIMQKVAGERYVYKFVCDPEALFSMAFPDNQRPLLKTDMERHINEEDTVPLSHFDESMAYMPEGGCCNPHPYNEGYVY
Chain of ELF4 (Q99607 whole entry): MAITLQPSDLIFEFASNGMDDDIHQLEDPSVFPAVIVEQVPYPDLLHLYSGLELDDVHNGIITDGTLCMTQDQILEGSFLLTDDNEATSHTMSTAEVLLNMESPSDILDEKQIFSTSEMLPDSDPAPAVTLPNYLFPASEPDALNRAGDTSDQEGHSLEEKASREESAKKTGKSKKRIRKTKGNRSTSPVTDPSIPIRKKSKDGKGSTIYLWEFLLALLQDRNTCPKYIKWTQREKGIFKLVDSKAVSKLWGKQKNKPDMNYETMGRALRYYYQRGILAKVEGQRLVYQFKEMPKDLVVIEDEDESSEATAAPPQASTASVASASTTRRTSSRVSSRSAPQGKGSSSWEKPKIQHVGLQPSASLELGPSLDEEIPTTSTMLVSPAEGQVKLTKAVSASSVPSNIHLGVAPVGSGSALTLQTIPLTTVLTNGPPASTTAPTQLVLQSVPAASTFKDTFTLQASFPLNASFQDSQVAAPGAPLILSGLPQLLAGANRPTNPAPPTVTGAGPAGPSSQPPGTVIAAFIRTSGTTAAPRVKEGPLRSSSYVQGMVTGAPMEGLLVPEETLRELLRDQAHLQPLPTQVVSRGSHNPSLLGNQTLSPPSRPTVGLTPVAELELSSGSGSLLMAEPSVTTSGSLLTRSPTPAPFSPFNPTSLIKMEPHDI
Chain of HSF1 (Q00613 whole entry): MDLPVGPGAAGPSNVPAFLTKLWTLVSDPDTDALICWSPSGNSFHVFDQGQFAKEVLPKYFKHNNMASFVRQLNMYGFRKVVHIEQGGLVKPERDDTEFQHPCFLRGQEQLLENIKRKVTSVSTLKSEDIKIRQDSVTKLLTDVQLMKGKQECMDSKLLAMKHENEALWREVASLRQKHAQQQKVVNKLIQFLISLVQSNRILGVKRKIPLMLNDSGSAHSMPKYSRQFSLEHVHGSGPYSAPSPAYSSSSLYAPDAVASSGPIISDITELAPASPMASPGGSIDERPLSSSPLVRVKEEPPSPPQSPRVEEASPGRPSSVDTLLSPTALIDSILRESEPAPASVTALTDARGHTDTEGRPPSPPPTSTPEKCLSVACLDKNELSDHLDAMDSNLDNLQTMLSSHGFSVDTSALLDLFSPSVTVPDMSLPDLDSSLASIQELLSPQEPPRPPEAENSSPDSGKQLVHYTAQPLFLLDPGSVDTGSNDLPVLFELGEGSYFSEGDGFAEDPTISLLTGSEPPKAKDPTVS
Chain of ETV5 (P41161 whole entry): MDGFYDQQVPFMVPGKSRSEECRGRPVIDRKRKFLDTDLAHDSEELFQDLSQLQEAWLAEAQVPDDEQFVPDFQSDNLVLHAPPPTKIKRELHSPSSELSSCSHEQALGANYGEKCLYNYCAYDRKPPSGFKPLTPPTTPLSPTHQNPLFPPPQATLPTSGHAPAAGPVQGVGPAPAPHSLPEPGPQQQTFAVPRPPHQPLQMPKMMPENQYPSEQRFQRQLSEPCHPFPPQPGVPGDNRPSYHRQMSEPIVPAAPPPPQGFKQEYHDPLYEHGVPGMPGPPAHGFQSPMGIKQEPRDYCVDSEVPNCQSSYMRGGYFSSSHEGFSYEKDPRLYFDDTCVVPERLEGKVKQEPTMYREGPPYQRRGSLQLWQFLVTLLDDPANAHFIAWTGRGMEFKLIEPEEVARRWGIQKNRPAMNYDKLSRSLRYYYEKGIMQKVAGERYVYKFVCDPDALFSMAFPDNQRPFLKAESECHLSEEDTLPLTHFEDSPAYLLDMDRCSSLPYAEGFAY

In the case of CACTTG, the binding signal [1] is reported as 1.36 fold enrichment (6-mer frequency, TF over GST control), the binding signal [2] is reported as 1.48 fold enrichment (6-mer frequency, TF over GST control) and the binding signal [3] is reported as 1.32 fold enrichment (6-mer frequency, TF over GST control). The binding signal [4] was 1.37 fold enrichment (6-mer frequency, TF over GST control), the binding signal [5] was 1.33 fold enrichment (6-mer frequency, TF over GST control) and the binding signal [6] was 1.36 fold enrichment (6-mer frequency, TF over GST control). The binding signal [7] was 1.39 fold enrichment (6-mer frequency, TF over GST control), the binding signal [8] was 1.3 fold enrichment (6-mer frequency, TF over GST control) and the binding signal [9] was 1.26 fold enrichment (6-mer frequency, TF over GST control). For the same sequence, the binding signal [10] was 1.33 fold enrichment (6-mer frequency, TF over GST control), the binding signal [11] was 1.41 fold enrichment (6-mer frequency, TF over GST control) and the binding signal [12] was 1.12 fold enrichment (6-mer frequency, TF over GST control). The binding signal [13] was 1.12 fold enrichment (6-mer frequency, TF over GST control), the binding signal [14] was 1.45 fold enrichment (6-mer frequency, TF over GST control) and the binding signal [15] was 1.43 fold enrichment (6-mer frequency, TF over GST control). For the same sequence, the binding signal [16] was 1.36 fold enrichment (6-mer frequency, TF over GST control), the binding signal [17] was 1.41 fold enrichment (6-mer frequency, TF over GST control) and the binding signal [18] was 1.1 fold enrichment (6-mer frequency, TF over GST control). For the same sequence, the binding signal [19] was 1.36 fold enrichment (6-mer frequency, TF over GST control).
